Assay results: PubChem BioAssay AID1159580 (chemical genetic matrix, 2015)
The campaign covered roughly 5,500 compounds. About 2,000 (36%) were called active. Inconclusive results (about 18%) are left out. No stated cut-off is given here; in the data, active means normalized growth mostly below about 0.91 (no sharp cut-off); inconclusive means no clear call, values can overlap the other calls; inactive means mostly above about 0.92. This is one part of the list.

Assay: chemical genetic growth profiling, strain panel (AID 1159580);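 further: tested at 20 µM; growth read once vehicle control cultures reached saturation at 30 °C; 1 = growth at the plate median or of vehicle wells; lower values mean less growth of the strain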
Details: growth OD

Measured: normalized growth

C[C@@H]1O[C@@H](O[C@H]2C[C@@H](O)[C@]3(CO)C4C(CC[C@]3(O)C2)[C@@]2(O)CC[C@H](C3=CC(=O)OC3)[C@@]2(C)C[C@H]4O)[C@H](O)[C@H](O)[C@H]1O (some centres not stated)
inactive: S. cerevisiae deletion strains, locus YKL009W, strain mrt4, hits give low values 0.991 | S. cerevisiae deletion strains, locus YKL068W, hits give low values 0.998 | S. cerevisiae deletion strains, locus YKL085W, strain MDH1 (second series), hits give low values 0.993 | S. cerevisiae deletion strains, locus YKL085W, strain MDH1, hits give low values 0.993 | S. cerevisiae deletion strains, locus YKL160W, strain elf1, hits give low values 0.993 | S. cerevisiae deletion strains, locus YKR001C, strain vps1, hits give low values 1.01 | S. cerevisiae deletion strains, locus YKR026C, strain gcn3, hits give low values 1.02 | S. cerevisiae deletion strains, locus YKR091W, strain srl3, hits give low values 1.01 | S. cerevisiae deletion strains, locus YLL001W, strain dnm1, hits give low values 1.03 | S. cerevisiae deletion strains, locus YLL026W, hits give low values 1.03 | S. cerevisiae deletion strains, locus YLL041C, strain sdh2, hits give low values 1.01 | S. cerevisiae deletion strains, locus YLR027C, strain aat2, hits give low values 1.01 | S. cerevisiae deletion strains, locus YLR039C, strain RIC1, hits give low values 1.09 | S. cerevisiae deletion strains, locus YLR058C, strain SHM2, hits give low values 1.02 | S. cerevisiae deletion strains, locus YLR102C, strain apc9, hits give low values 0.997 | S. cerevisiae deletion strains, locus YLR113W, strain HOG1, hits give low values 1.01 | S. cerevisiae deletion strains, locus YLR221C, strain rsa3, hits give low values 1.02 | S. cerevisiae deletion strains, locus YLR258W, strain gsy2, hits give low values 1.02 | S. cerevisiae deletion strains, locus YLR262C, strain YPT6 (second series), hits give low values 1.02 | S. cerevisiae deletion strains, locus YLR262C, strain YPT6, hits give low values 1.09 | S. cerevisiae deletion strains, locus YLR268W, strain sec22, hits give low values 0.98 | S. cerevisiae deletion strains, locus YLR320W, strain mms22, hits give low values 1.03 | S. cerevisiae deletion strains, locus YLR330W, strain CHS5, hits give low values 1.01 | S. cerevisiae deletion strains, locus YLR342W, strain FKS1 (second series), hits give low values 1.04 | S. cerevisiae deletion strains, locus YLR342W, strain FKS1, hits give low values 1.02 | S. cerevisiae deletion strains, locus YLR357W, strain rsc2, hits give low values 1.01 | S. cerevisiae deletion strains, locus YLR370C, strain arc18, hits give low values 1.05 | S. cerevisiae deletion strains, locus YLR371W, strain rom2, hits give low values 0.989 | S. cerevisiae deletion strains, locus YLR384C, strain iki3, hits give low values 1.02 | S. cerevisiae deletion strains, locus YLR418C, strain cdc73, hits give low values 0.971 | S. cerevisiae deletion strains, locus YML016C, strain PPZ1, hits give low values 1.02 | S. cerevisiae deletion strains, locus YML032C, strain rad52, hits give low values 0.997 | S. cerevisiae deletion strains, locus YML120C, strain ndi1, hits give low values 1.04 | S. cerevisiae deletion strains, locus YML124C, strain tub3, hits give low values 0.987 | S. cerevisiae deletion strains, locus YMR058W, strain fet3, hits give low values 1.02 | S. cerevisiae deletion strains, locus YMR078C, strain ctf18, hits give low values 0.981 | S. cerevisiae deletion strains, locus YMR125W, strain sto1, hits give low values 1.02 | S. cerevisiae deletion strains, locus YMR129W, hits give low values 1.02 | S. cerevisiae deletion strains, locus YMR205C, strain PFK2, hits give low values 0.995 | S. cerevisiae deletion strains, locus YMR223W, strain ubp8, hits give low values 0.998 | S. cerevisiae deletion strains, locus YMR231W, strain pep5, hits give low values 1.02 | S. cerevisiae deletion strains, locus YMR263W, strain SAP30, hits give low values 1.01 | S. cerevisiae deletion strains, locus YMR307W, strain GAS1, hits give low values 1.17 | S. cerevisiae deletion strains, locus YNL067W, strain RPL9B, hits give low values 1.01 | S. cerevisiae deletion strains, locus YNL071W, strain lat1, hits give low values 1.03 | S. cerevisiae deletion strains, locus YNL183C, strain NPR1, hits give low values 0.963 | S. cerevisiae deletion strains, locus YNL209W, strain ssb2, hits give low values 1.02 | S. cerevisiae deletion strains, locus YNL233W, strain BNI4, hits give low values 1.03 | S. cerevisiae deletion strains, locus YNL248C, strain rpa49, hits give low values 0.985 | S. cerevisiae deletion strains, locus YNL250W, strain rad50, hits give low values 1.02 | S. cerevisiae deletion strains, locus YNL271C, strain bni1, hits give low values 0.985 | S. cerevisiae deletion strains, locus YNL298W, strain CLA4, hits give low values 0.996 | S. cerevisiae deletion strains, locus YNL307C, strain MCK1, hits give low values 0.999 | S. cerevisiae deletion strains, locus YNL322C, strain KRE1 (second series), hits give low values 1.01 | S. cerevisiae deletion strains, locus YNL322C, strain KRE1, hits give low values 1.02 | S. cerevisiae deletion strains, locus YNR049C, strain mso1, hits give low values 1.03 | S. cerevisiae deletion strains, locus YNR052C, strain pop2, hits give low values 0.981 | S. cerevisiae deletion strains, locus YOL006C, strain TOP1, hits give low values 1.03 | S. cerevisiae deletion strains, locus YOL012C, strain htz1 0.899 | S. cerevisiae deletion strains, locus YOL147C, strain pex11, hits give low values 0.997 | S. cerevisiae deletion strains, locus YOR001W, strain rrp6, hits give low values 1.05 | S. cerevisiae deletion strains, locus YOR061W, strain CKA2, hits give low values 1.02 | S. cerevisiae deletion strains, locus YOR069W, strain VPS5, hits give low values 1.02 | S. cerevisiae deletion strains, locus YOR070C, strain gyp1, hits give low values 1.03 | S. cerevisiae deletion strains, locus YOR080W, strain dia2, hits give low values 1.03 | S. cerevisiae deletion strains, locus YOR083W, strain WHI5, hits give low values 0.985 | S. cerevisiae deletion strains, locus YOR106W, strain vam3, hits give low values 1.01 | S. cerevisiae deletion strains, locus YOR136W, strain idh2, hits give low values 0.987 | S. cerevisiae deletion strains, locus YOR144C, strain elg1, hits give low values 0.983 | S. cerevisiae deletion strains, locus YOR184W, strain ser1, hits give low values 1.01 | S. cerevisiae deletion strains, locus YOR231W, strain MKK1, hits give low values 1.02 | S. cerevisiae deletion strains, locus YOR265W, strain rbl2, hits give low values 1.01 | S. cerevisiae deletion strains, locus YOR270C, strain vph1, hits give low values 1.05 | S. cerevisiae deletion strains, locus YOR290C, strain snf2, hits give low values 1.04 | S. cerevisiae deletion strains, locus YOR316C, strain cot1, hits give low values 0.989 | S. cerevisiae deletion strains, locus YPL051W, strain arl3, hits give low values 1.01 | S. cerevisiae deletion strains, locus YPL078C, strain atp4, hits give low values 1.02 | S. cerevisiae deletion strains, locus YPL106C, strain sse1, hits give low values 1.03 | S. cerevisiae deletion strains, locus YPL240C, strain hsp82, hits give low values 1.03 | S. cerevisiae deletion strains, locus YPL241C, strain CIN2, hits give low values 1.01 | S. cerevisiae deletion strains, locus YPL256C, strain CLN2, hits give low values 1.03 | S. cerevisiae deletion strains, locus YPR119W, strain clb2, hits give low values 0.986 | S. cerevisiae deletion strains, locus YPR141C, strain kar3, hits give low values 0.989 | S. cerevisiae deletion strains, locus YPR163C, strain tif3, hits give low values 0.988 | S. cerevisiae deletion strains, locus YPR167C, strain met16, hits give low values 0.99 | S. cerevisiae deletion strains, strain wtn01, hits give low values 0.976 | S. cerevisiae strains, strain wild type, hits give low values 1.02
